Records with an inconclusive call do not appear. The source made the active and inactive calls. Unless noted, the call rests on the fitted dose curve; in most records, active means well fitted curve in the direction sought with a large enough effect in the repeat runs; inconclusive means weak or mixed curves; inactive means no such curve, though single readings can be large; an effect the other way counts as inactive or inconclusive.

Results on eleven molecules are retold here after PubChem BioAssay (Tox21).

Assay [1] has as its target Retinoic acid receptor RXR-alpha (Homo sapiens) (UniProt P19793). In words: qHTS assay to identify small molecule agonists of the RXR signaling pathway (AID 1159527; calls by dose curve; further: nearly all actives have a fitted effect of over 35% in size). Summed up: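 Using 9-cis retinoic acid as the reference agonist, chemicals were tested in HEK 293T cells […] for 16 hr; substrate loading lasted 2 hr at room temperature.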
On the technique in general: In qHTS, concentration-response curves come from the screen itself.

A short description of assay [2]: qHTS assay to identify small molecule agonists of the RXR signaling pathway - cell viability counter screen (AID 1159529). Further: series mostly up to about 77 µM; nearly all actives have a fitted effect of over 50% in size. Summed up: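 Compounds dissolved in DMSO were pinned onto HEK 293T cells carrying a beta-lactamase reporter under RXR-alpha control and incubated 16 hr. Cytotoxicity was then quantified by CellTiter-Glo luminescence.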
The nature of assay [3]: qHTS assay to identify small molecule antagonists of the retinoid acid receptor (RAR) signaling pathway - cell viability counter screen (AID 1159551). Further: nearly all actives have a fitted effect of over 35% in size. The essentials:
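C3RL4 cells were seeded overnight at 37 C, then treated with compounds plus 1 uM (final) retinol for 6 h at 37 C. Viability was read as ATP by CellTiter-Glo luminescence after 30 min at room temperature.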

Assay [4] in a line: qHTS assay to identify small molecule agonists of the retinoic acid receptor (RAR) signaling pathway (AID 1159553). Further: potency means the concentration at half of the fitted maximal effect. The essentials:
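C3RL4 cells carrying a RARE luciferase reporter were plated overnight at 37 C, then exposed to compounds in DMSO for 6 hr at 37 C and 5% CO2. Luminescence was read 30 min after luciferase reagent addition at room temperature.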

Assay [5] is described as follows: qHTS assay to identify small molecule antagonists of the estrogen related receptor (ERR) signaling pathway from Tox21 library - cell viability counter screen (AID 1224834). Further: nearly all actives have a fitted effect of over 30% in size. Summed up:
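ERR reporter cells were plated 6 h before compound addition, then exposed to test compounds in DMSO for 17.5 h at 37 C. Viability was read as CellTiter-Fluor fluorescence after a 30-minute incubation at 37 C.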

For assay [6], the target named is Luciferin 4-monooxygenase (Photinus pyralis) (UniProt P08659). In words: qHTS assay to identify small molecule inhibitors of firefly luciferase (AID 1224835). Further: series mostly up to about 120 µM; nearly all actives have a fitted effect of over 25% in size. Summed up: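 Quantitative HTS format; KM concentrations of both substrates. Purified P. pyralis FLuc activity quantified from luminescence images.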
Assay [7] in a line: qHTS assay to identify small molecule agonists of the constitutive androstane receptor (CAR) signaling pathway - cell viability counter screen (AID 1224836). Further: series mostly up to about 92 µM; nearly all actives have a fitted effect of over 45% in size. Summed up: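 23 h treatment, 37 C, 5% CO2. Cell line: HepG2 stably expressing hCAR with a CYP2B6-2.2kb construct. Co-treatment: PK11195, 0.75 uM final. Read-out: CellTiter-Fluor fluorescence intensity.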
The nature of assay [8]: qHTS assay to identify small molecule antagonists of the constitutive androstane receptor (CAR) signaling pathway - cell viability counter screen (AID 1224837). Further: series mostly up to about 92 µM; nearly all actives have a fitted effect of over 45% in size. The essentials:
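HepG2 cells stably expressing hCAR and a CYP2B6-2.2kb reporter were plated and pre-incubated 4 hr at 37 C/5% CO2, then given compounds at 15 concentrations plus 50 nM CITCO (final). After 23 hr, viability was read by CellTiter-Fluor fluorescence.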

The nature of assay [9]: qHTS assay to identify small molecule antagonists of the estrogen related receptor signaling pathway with the pleiotropic PPARgamma coactivator (PGC) from Tox21 10K library - cell viability counter screen (AID 1224840; active means well fitted cell-killing curve with a large enough effect in the repeat runs, not every such curve was filed as active; further: nearly all actives have a fitted effect of over 40% in size). The essentials: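 PGC/ERR cells were seeded at 2,000 cells/well and left 6 hours at 37 C/5% CO2 before pin-tool addition of compounds in DMSO. After 17.5 hours at 37 C, CellTiter-Fluor was added and fluorescence read 30 minutes later.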

The target in assay [10] is Thyrotropin receptor (Homo sapiens) (UniProt P16473). As to the kind of experiment: qHTS assay to identify small molecule agonists of the thyroid stimulating hormone receptor (TSHR) signaling pathway (AID 1224843; calls by dose curve; further: nearly all actives have a fitted effect of over 45% in size). The essentials: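 Cell line HEK293 with TSHR; density 800/well. Exposure 30 min RT. Readout HTRF cAMP (cAMP-d2/anti-cAMP-cryptate), 1 h RT before reading.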

Assay [11] is described as follows: qHTS assay to identify small molecule agonists of the hypoxia (HIF-1) signaling pathway - cell viability counter screen (AID 1224844; calls by dose curve; further: nearly all actives have a fitted effect of over 50% in size). The essentials: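 HRE-bla ME-180 cells in medium with 0.5% dialyzed FBS were preincubated 5 hrs at 37C, exposed to compounds for 17 hrs, then viability was read as CellTiter-Glo luminescence after 30 min at room temperature, in the reporter wells.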

A short description of assay [12]: qHTS assay to identify small molecule agonists of H2AX (AID 1224845; active means well fitted activation curve with a large enough effect in the signal ratio in the repeat runs, not every such curve was filed as active; the % refers to the signal ratio). The essentials: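 Wild-type CHO-K1 cells plated overnight, then exposed 3 hr at 37C to compounds at 15 concentrations (0.76% DMSO). Lysed, then HTRF anti-pH2AX(S139)-cryptate/anti-H2AX-d2 detection after 24 hr at room temperature; emissions 665 and 620 nm.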
Assay [13] can be described thus: qHTS assay to identify small molecule agonists of the hypoxia (HIF-1) signaling pathway (AID 1224846; active means well fitted activation curve with a large enough effect in the signal ratio in the repeat runs, not every such curve was filed as active; the % refers to the signal ratio). The essentials: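 HRE-bla ME-180 cells (beta-lactamase reporter under hypoxia response element) were plated at 2,000 cells/well in medium with 0.5% dialyzed FBS, rested 5 hrs, then given compounds in DMSO for 17 hrs at 37C, 5% CO2. Reporter induction was read with CCF4-AM FRET substrate.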

In assay [14] the target is Nuclear receptor subfamily 1 group I member 3 (Homo sapiens) (UniProt Q14994). As to the kind of experiment: qHTS assay to identify small molecule antagonists of the constitutive androstane receptor (CAR) signaling pathway (AID 1224838). Further: nearly all actives have a fitted effect of over 40% in size. Summed up:
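HepG2 cells stably co-transfected with hCAR and a CYP2B6-2.2kb luciferase reporter were seeded 4 h before compound addition at 15 concentrations. Cells were stimulated with 50 nM CITCO (final) for 24 h at 37 C; luciferase luminescence was then read.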

Assay [15] has the same target. As to the kind of experiment: qHTS assay to identify small molecule agonists of the constitutive androstane receptor (CAR) signaling pathway (AID 1224839). Further: nearly all actives have a fitted effect of over 15% in size. Further: potency means the concentration at half of the fitted maximal effect.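 On activation: HepG2 cells stably carrying human CAR and a CYP2B6 luciferase reporter; series mostly up to about 92 µM.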 The essentials:
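Compounds tested at 15 concentrations on HepG2 cells stably harbouring hCAR and CYP2B6-2.2kb reporter constructs, co-treated with PK11195 (0.75 uM final), 24 h at 37 C; luminescent reporter signal quantified.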

A short description of assay [16]: qHTS assay to identify small molecule antagonists of the estrogen related receptor signaling pathway with the pleiotropic PPARgamma coactivator (PGC) from Tox21 10K library (AID 1224841; call rule not given here; further: series mostly up to about 92 µM; actives are mostly falling curves and most rising ones were filed inactive; nearly all actives have a fitted effect of over 50% in size). The essentials:
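PGC/ERR reporter cells were seeded at 2,000 cells/well and held 6 hours at 37 C/5% CO2 before pin-tool addition of compounds in DMSO. After 18 hours at 37 C, One-Glo was added and luminescence read after 30 minutes at room temperature.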

Assay [17] in a line: qHTS assay to identify small molecule agonists of the estrogen related receptor signaling pathway with the pleiotropic PPARgamma coactivator (PGC) from Tox21 10K library (AID 1224842). Further: nearly all actives have a fitted effect of over 15% in size. Summed up:
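PGC/ERR reporter cells (NTP line) were seeded 2,000 per well, rested 6 h at 37 C/5% CO2, then pin-dosed with compounds in DMSO for 18 h at 37 C; luciferase read by One-Glo luminescence after 30 min at room temperature.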

Assay [18] is described as follows: qHTS assay to identify small molecule antagonists of the estrogen related receptor (ERR) signaling pathway - cell viability counter screen (AID 1224818).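 Further: series mostly up to about 46 µM; viability measured after 17.5 h of compound exposure.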 Summed up:
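ERR reporter cells plated 6 h at 37 C/5% CO2, then compounds in DMSO pin-transferred and incubated 17.5 h at 37 C. Viability read as CellTiter-Fluor fluorescence after 30 min at 37 C.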

Assay [19] is described as follows: qHTS assay to identify small molecule antagonists of the estrogen related receptor signaling pathway with the pleiotropic PPARgamma coactivator (PGC) cell viability counter screen (AID 1224822; further: series mostly up to about 46 µM). The essentials:
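PGC/ERR cells were seeded at 2,000 cells/well, rested 6 h at 37 C/5% CO2, then given compounds in DMSO by pin tool and incubated 17.5 h at 37 C. Viability came from CellTiter-Fluor fluorescence after 30 min.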

Chain of Thyrotropin receptor (Homo sapiens) (P16473 whole entry, looked up): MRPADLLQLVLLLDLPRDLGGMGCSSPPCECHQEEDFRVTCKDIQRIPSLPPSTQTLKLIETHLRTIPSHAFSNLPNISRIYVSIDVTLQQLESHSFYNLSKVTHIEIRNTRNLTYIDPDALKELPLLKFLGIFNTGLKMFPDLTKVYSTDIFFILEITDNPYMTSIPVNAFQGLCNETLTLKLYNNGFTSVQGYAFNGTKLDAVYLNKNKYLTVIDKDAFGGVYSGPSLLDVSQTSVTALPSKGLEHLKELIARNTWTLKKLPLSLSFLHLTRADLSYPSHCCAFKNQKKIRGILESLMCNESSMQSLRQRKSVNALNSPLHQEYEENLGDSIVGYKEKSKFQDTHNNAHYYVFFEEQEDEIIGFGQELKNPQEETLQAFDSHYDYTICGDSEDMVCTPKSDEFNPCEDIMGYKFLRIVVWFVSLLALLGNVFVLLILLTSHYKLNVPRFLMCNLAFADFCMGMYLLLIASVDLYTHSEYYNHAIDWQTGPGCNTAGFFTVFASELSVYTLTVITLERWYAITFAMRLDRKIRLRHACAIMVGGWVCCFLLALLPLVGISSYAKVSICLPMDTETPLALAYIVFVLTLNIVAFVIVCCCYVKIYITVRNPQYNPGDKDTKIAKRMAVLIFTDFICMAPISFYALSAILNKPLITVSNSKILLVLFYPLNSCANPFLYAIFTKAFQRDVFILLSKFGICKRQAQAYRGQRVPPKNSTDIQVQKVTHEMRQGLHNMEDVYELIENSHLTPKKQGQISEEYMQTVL
Chain of Luciferin 4-monooxygenase (Photinus pyralis) (P08659 whole entry, looked up): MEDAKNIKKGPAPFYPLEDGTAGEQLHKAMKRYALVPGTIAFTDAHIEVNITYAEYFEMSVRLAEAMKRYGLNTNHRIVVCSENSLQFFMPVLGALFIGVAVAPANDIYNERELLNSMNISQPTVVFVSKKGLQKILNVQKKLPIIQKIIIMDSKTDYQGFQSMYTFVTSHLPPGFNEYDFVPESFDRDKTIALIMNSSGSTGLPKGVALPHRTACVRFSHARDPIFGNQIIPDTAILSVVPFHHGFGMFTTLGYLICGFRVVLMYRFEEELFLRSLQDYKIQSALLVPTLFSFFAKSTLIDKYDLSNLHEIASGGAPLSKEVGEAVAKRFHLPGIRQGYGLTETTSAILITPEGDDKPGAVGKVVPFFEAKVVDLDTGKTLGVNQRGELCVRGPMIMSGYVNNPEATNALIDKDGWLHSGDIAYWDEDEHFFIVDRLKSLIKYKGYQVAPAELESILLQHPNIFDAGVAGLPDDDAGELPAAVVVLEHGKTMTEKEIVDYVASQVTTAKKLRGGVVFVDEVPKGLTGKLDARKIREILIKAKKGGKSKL
Chain of Retinoic acid receptor RXR-alpha (Homo sapiens) (P19793 whole entry, looked up): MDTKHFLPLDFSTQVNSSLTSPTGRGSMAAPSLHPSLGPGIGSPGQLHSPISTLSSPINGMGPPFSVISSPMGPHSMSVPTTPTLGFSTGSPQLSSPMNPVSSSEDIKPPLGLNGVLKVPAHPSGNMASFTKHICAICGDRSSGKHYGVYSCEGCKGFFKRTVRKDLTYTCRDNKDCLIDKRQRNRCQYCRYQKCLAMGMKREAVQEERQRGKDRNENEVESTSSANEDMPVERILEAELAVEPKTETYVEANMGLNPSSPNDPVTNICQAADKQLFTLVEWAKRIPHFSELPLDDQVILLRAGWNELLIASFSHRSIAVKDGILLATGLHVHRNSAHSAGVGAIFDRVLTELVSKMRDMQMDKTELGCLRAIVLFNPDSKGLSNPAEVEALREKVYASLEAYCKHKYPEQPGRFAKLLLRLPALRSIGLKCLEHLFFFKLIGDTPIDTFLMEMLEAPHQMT
Chain of Nuclear receptor subfamily 1 group I member 3 (Homo sapiens) (Q14994 whole entry, looked up): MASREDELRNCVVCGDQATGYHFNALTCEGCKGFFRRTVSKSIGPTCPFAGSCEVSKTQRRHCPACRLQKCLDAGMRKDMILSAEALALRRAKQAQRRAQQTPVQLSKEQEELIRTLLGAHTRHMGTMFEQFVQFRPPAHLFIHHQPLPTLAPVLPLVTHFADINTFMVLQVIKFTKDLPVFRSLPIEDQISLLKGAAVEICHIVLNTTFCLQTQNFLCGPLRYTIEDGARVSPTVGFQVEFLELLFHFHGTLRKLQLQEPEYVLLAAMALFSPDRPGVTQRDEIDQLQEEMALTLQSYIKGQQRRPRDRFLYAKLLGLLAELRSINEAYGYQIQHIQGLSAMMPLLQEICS

As to `CC1=CCC2CC1C2(C)C` (centres undefined), the Potency result in assay [1], in assay [2], in assay [4], in [5], in assay [6] and in assay [7] was “inactive” each time. For the same molecule, the Potency entry in assay [8], in [9], in assay [10], in assay [11] and in assay [12] was “inactive” in each case. Moreover, the outcome in assay [3] and in [13] was inactive.

Turning to `O=[N+]([O-])c1ccc(/C=C/c2ccc([N+](=O)[O-])cc2S(=O)(=O)O)c(S(=O)(=O)O)c1`, the Potency entry in assay [1], in assay [2], in assay [5], in [6], in assay [7] and in assay [8] was “inactive” throughout. For the same molecule, the Potency entry in [14], in [15], in assay [9] and in assay [11] was “inactive” in each case. Moreover, the molecule was classed as inactive in [3] and in [13].

Regarding `CC1=C(C)S(=O)(=O)CCS1(=O)=O`, the Potency result in assay [1], in [2], in assay [5], in assay [6], in assay [7] and in assay [8] was “inactive” in each case. Also, the Potency entry in assay [14], in [9], in assay [16], in assay [11] and in assay [12] was “inactive” throughout. For the same molecule, the call in assay [3], in [17] and in assay [13] was inactive. Besides, the Potency in assay [15] is 3.01 µM (active).

As for `CCC(O)OCCCOC` (centres undefined), the Potency result in assay [1], in assay [2], in assay [5], in [6], in [7] and in [8] was “inactive” throughout. The Potency result in assay [14], in assay [15], in [9], in assay [16], in assay [10] and in [11] was “inactive” throughout. For the same molecule, the Potency result in [12] is “inactive”. The result in assay [3], in [17] and in [13] was inactive.

Turning to `CCCCC(CC)COC(=O)CS` (centres undefined), the Potency entry in assay [1], in assay [2], in [4], in assay [5], in [6] and in [7] was “inactive” in each case. Besides, the Potency entry in assay [8], in assay [9], in [16], in [10], in [11] and in assay [12] was “inactive” in each case. Also, the call in assay [3], in assay [17] and in [13] was inactive.

Turning to `O=c1[nH]nnc2ccccc12`, the Potency result in assay [1], in assay [2], in assay [5], in assay [6], in assay [7] and in assay [8] was “inactive” in each case. For the same molecule, the Potency result in [14], in [15], in assay [9], in assay [16], in assay [10] and in [11] was “inactive” each time. Also, the Potency entry in assay [12] is “inactive”. Besides, the molecule was called inactive in assay [3], in assay [17] and in assay [13].

As for `COCCCOc1ccnc(CS(=O)c2nc3ccccc3[nH]2)c1C` (centres undefined), the Potency result in assay [1], in assay [2], in assay [5], in [7], in assay [8] and in assay [14] was “inactive” in each case. Also, the Potency entry in [9], in assay [16], in assay [10], in assay [11] and in [12] was “inactive” each time. For the same molecule, the molecule was classed as inactive in [3], in [17] and in assay [13]. Also, the Potency was 3.84 µM (active) in assay [4] and 6.83 µM (active) in [15].

For `Cc1ccc2oc(=O)ccc2c1`, the Potency entry in assay [1], in assay [2], in [4], in [5], in assay [6] and in [7] was “inactive” in each case. Also, the Potency result in [8], in assay [14], in assay [9], in assay [10], in assay [11] and in [12] was “inactive” throughout. Also, the molecule was called inactive in assay [3] and in assay [13].

Turning to `COc1ccc(Nc2ccccc2)c(C)c1`, the Potency result in [1], in assay [2], in assay [5], in assay [6], in assay [7] and in assay [8] was “inactive” each time. In addition, the Potency entry in [9], in assay [16], in assay [10], in assay [11] and in assay [12] was “inactive” each time. The outcome in assay [3], in [17] and in assay [13] was inactive.

In the case of `Cc1cnc(C(=O)NCCc2ccc(S(=O)(=O)NC(=O)NC3CCCCC3)cc2)cn1`, the Potency result in assay [2], in assay [4], in assay [5], in [6], in assay [7] and in assay [8] was “inactive” each time. Also, the Potency entry in assay [9], in assay [10] and in assay [11] was “inactive” each time. Also, the molecule was called inactive in [3], in [18] and in [19].

`CC(c1cc2ccccc2s1)N(O)C(N)=O` (centres undefined): the Potency result in [1], in assay [2], in assay [5], in [6], in assay [7] and in assay [8] was “inactive” throughout. In addition, the Potency result in assay [9], in assay [11] and in assay [12] was “inactive” throughout. Also, the molecule was called inactive in assay [3] and in [13].
